Results reported in ChEMBL document CHEMBL1157539, “Thousands of chemical starting points for antimalarial lead identification” (Nature, 2010).

Tests used:
Assay type in all cases: functional
[1] = tested on: Plasmodium falciparum; experiment: GSK_TCMDC: Inhibition of Plasmodium falciparum 3D7 in whole red blood cells, using parasite LDH activity as an index of growth. Test compounds present at 2uM
[2] = tested on: Plasmodium falciparum; experiment: GSK_TCMDC: Inhibition of Plasmodium falciparum Dd2 in whole red blood cells, using parasite LDH activity as an index of growth. Test compounds present at 2uM
[3] = tested on: HepG2; experiment: GSK_TCMDC: Percent inhibition of human HepG2 cell line. Test compounds present at 10uM.

| SMILES | Inhibition [1] | Inhibition [2] | Inhibition [3] |
| --- | --- | --- | --- |
| COc1cccc2c(C)cc(NCc3ccc(Cl)cc3)nc12 | 97% | 5% | 7% |
| CC(CN(C)C)C(=O)Nc1cccc(-c2ccc(-c3nc4ccccc4[nH]3)s2)c1 (stereo unspecified) | 100% | 47% | 13% |
| Cc1cc(N2CCN(C)CC2)nc2ccc(NC(=O)c3cccc(N(C)C)c3)cc12 | 85% | 23% | 9% |
| COc1ccc(C2CC(=O)C3=C(C2)NC(C)=C(C(=O)OC2CCCC2)C3c2cccc(O)c2)cc1OC (stereo unspecified) | 100% | 98% | 8% |
| Cc1cc(CN2CC[C@H](NC(=O)c3ccc(Cl)c(Cl)c3)C2)ccc1OCCN1CCCC1.O=C(O)C(F)(F)F | 100% | 92% | 56% |
| O=C(O)C(=O)O.c1ccc(C2CCC(N3CCC(N4CCCC4)CC3)CC2)cc1 (stereo unspecified) | 100% | 46% | 9% |
| Cc1cc(Cl)c(S(=O)(=O)N(C)c2ccccc2)cc1OCC(=O)NC1CCCCC1 | 99% | 94% | 3% |
| CC(C)c1ccc(S(=O)(=O)Nc2cccc(CCN3CCC(N4CCCCC4)CC3)c2)cc1 | 100% | 35% | 37% |
| COc1ccc(C2C(C(=O)Nc3cc(C)ccc3OC)c3ccccc3C(=O)N2C)cc1 (stereo unspecified) | 86% | 3% | 3% |
| CCc1ccc(C2CCN(CCCCNC(=O)c3ccc(NC(=O)c4ccc(Cl)cc4)cc3)CC2)c(OCCO)c1 | 98% | 100% | 94% |
| Br.CC1(C)NC(N)=NC(=N)N1OCCSCc1cc(Cl)sc1Cl | 93% | 72% | 70% |
| Fc1ccc2[nH]c(-c3cccc(-c4ccc(CNCC5CCCO5)cc4)c3)nc2c1.O=C(O)C(F)(F)F (stereo unspecified) | 100% | 98% | 36% |
| O=C(O)C(F)(F)F.O=S(=O)(NC1CCN(c2ccnc3cc(Cl)ccc23)C1)c1cccc(F)c1 (stereo unspecified) | 98% | 88% | 19% |
| CNCCCn1c(N(C)C)nc2cc(-n3cnc4cc(-c5ccc(Cl)cc5)sc4c3=O)ccc21.O=C(O)C(F)(F)F | 86% | 27% | 39% |
| NC(=O)c1ccc(NCC(=O)Nc2cccc(-c3cccc(-c4nc5ccccc5[nH]4)c3)c2)cc1 | 99% | 30% | 9% |
| CC(C)CCNC(=O)C1Cc2c([nH]c3ccc(Br)cc23)C2(CCN(CCc3ccccc3)CC2)N1 (stereo unspecified) | 100% | 61% | 25% |

| SMILES | Inhibition [1] | Inhibition [2] | Inhibition [3] |
| --- | --- | --- | --- |
| COc1ccccc1C(C)NCC(=O)Nc1cc(C(F)(F)F)ccc1Cl (stereo unspecified) | 97% | 85% | 4% |
| CC(=O)Nc1ccc(CN2CCC(CNC(=O)c3cc(-c4cccc(Cl)c4)cs3)C2)cc1.O=C(O)C(F)(F)F (stereo unspecified) | 91% | 1% | 24% |
| O=C(O)C(F)(F)F.O=C1COC(c2ccccc2)(c2ccccc2)CN1CC1CCN(Cc2ccc(O)cc2Cl)C1 (stereo unspecified) | 85% | 81% | 53% |
| COc1ccccc1NC(=O)Nc1cccc(-c2ccc(-c3nc4cc(C(F)(F)F)ccc4[nH]3)cc2)c1 | 100% | 76% | 28% |
| Cc1ccc(NC(=O)c2ccc3ncccc3c2)cc1OC1CCN(Cc2ccsc2)C1.O=C(O)C(F)(F)F (stereo unspecified) | 88% | 49% | 5% |
| COc1ccccc1Nc1nc(C)cc(NCc2ccc(-n3ccnc3)cc2)n1 | 90% | 10% | 5% |
| Nc1c2c(nc3ccc(NC(=O)c4ccccc4)cc13)CCCC2 | 99% | 8% | 0% |
| FC(F)(F)c1ccc2[nH]c(-c3ccc(-c4cccc(CNCc5ccccc5)c4)cc3)nc2c1.O=C(O)C(F)(F)F | 100% | 43% | 0% |
| CC1(C)CCC(=Cc2ccc(Cl)cc2)CC1(O)Cn1ccnc1 (stereo unspecified) | 99% | 74% | 0% |
| CC(=O)c1cccc2c(NC(=O)Nc3ccc4nccc(N5CCN(C)CC5)c4c3)cccc12.Cl | 99% | 94% | 13% |
| Cc1nnc2c(NC(=O)/C=C/c3ccc(OC(F)(F)F)cc3)cc3cc(Cl)ccc3n12 | 94% | 99% | 19% |
| COc1ccc2nccc([C@@H](O)CN3CCC(NC(=O)c4ccc(-c5ccccc5)s4)CC3)c2c1 | 100% | 81% | 10% |
| O=C(O)C(F)(F)F.c1ccc(CCNCc2ccc(-c3ccc(CNc4ccc5ncccc5c4)cc3)cc2)cc1 | 96% | 27% | 36% |
| O=C(Nc1ccc(-c2nc3ccccc3[nH]2)cc1)c1ccc(-c2cccc([N+](=O)[O-])c2)o1 | 100% | 97% | 47% |
| CCN1C(=O)N(CCC(C)C)C2(CCN(Cc3ccc(OC)cc3O)CC2)C1=O | 89% | 77% | 13% |
| Oc1cccc(-c2nc(-c3cccc(I)c3)c(-c3ccc(-c4nc(-c5cccc(O)c5)[nH]c4-c4cccc(I)c4)cc3)[nH]2)c1 | 96% | 66% | 0% |
